Experimental data from PubChem BioAssay (NCATS).
Records with an inconclusive call do not appear. Entries that show only a call come without a potency. Active and inactive are the calls of the source. Calls follow the shape of the dose curve; as a rule, active = well fitted curve in the direction sought with a large enough effect; inconclusive = small, poorly fitted or top-dose-only effect, or another doubt; inactive = no such curve, though single readings can be large; an effect the other way counts as inactive or inconclusive.

test: P-glycoprotein substrates identified in KB-3-1 adenocarcinoma cell line, qHTS therapeutic library screen (AID 1346986); details: KB-3-1 parental cells viability, CellTiter-Glo, 72 h; series mostly up to 44.5 µM; also: nearly all actives have a fitted effect of over 60% in size;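 also: potency is for cytotoxicity meaning loss of cell viability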
How it was run: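 KB-3-1 parental and colchicine-selected P-gp-overexpressing KB-8-5-11 cells (colchicine omitted during assay), 500 cells/well, dosed in dose-response for 72 h at 37 °C; CellTiter-Glo luminescence. Cytotoxic: curve class -1.1 to -2.4, max response >50%, AC50 < 10 uM.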
Potency is read from the fitted curve at half-maximal effect.

Row | SMILES | Potency | outcome
1 | CC(=O)O[C@@H]1CC[C@@]2(C)C(CC[C@]3(C)C2[C@H](O)C=C2[C@H]4[C@@H](C)[C@H](C)CC[C@]4(C)CC[C@]23C)[C@@]1(C)C(=O)O (stereo partly specified) | inactive | –
2 | C=C1C(=O)O[C@@H]2C[C@H](C)[C@@H]3CC(=O)[C@H](O)[C@@]3(C)C[C@H]12 | inactive | –
3 | C=CC(=O)Nc1cccc(Nc2nc(Nc3ccc(NC4CN(CCF)C4)cc3OC)ncc2C(F)(F)F)c1 | 10.3 µM (active) | –
4 | CC1(C)CN(C(=O)c2ccc(-c3cccc4nc(NC(=O)C5CC5)nn34)cc2)C1 | inactive | –
5 | CC1=C(c2ccc(NC(=O)c3c(F)cccc3F)cc2)CN(c2nccs2)CC1 | inactive | –
6 | O=C(Nc1ccccc1C(=O)Nc1ccc(CCO)cc1)c1ccc([N+](=O)[O-])cc1 | inactive | –
7 | N#Cc1ccc2ncnc(NCCc3ccccc3)c2c1 | 16.4 µM (active) | –
8 | Cc1nc(NC(=O)N2CCCC2C(N)=O)sc1-c1ccnc(C(C)(C)C(F)(F)F)c1 (stereo unspecified) | 23.1 µM (active) | –
9 | O=C(c1cc(Cc2n[nH]c(=O)c3ccccc23)ccc1F)N1CCCNCC1 | inactive | –
10 | CC(=O)O[C@@H]1CC2C(/C=C(\C)C(=O)[C@@]3(O)C[C@@H](C)[C@H](OC(=O)c4ccccc4)C3/C=C/1C)C2(C)C (stereo partly specified) | inactive | –
11 | C=C1C(=O)OC2/C=C(\CO)CC/C=C(\C=O)C(OC)C(OC(=O)C(C)CC)C12 (stereo unspecified) | inactive | –
12 | C=CCCN1CCC2(CC1)CN(C(=O)c1c(F)cccc1F)c1ccc(Cl)cc12 | inactive | –
13 | CC(C)(C)Sc1c(CC(C)(C)C(=O)O)n(Cc2ccc(Cl)cc2)c2ccc(OCc3ccc4ccccc4n3)cc12 | inactive | –
14 | COc1ccc(CN2CCN(CCCSc3cc(C(C)(C)C)c(O)c(C(C)(C)C)c3)CC2)c(OC)c1OC | – | inactive [at 9.29 µM]
15 | Cc1nc(NC(=O)N2CCC[C@H]2C(N)=O)sc1-c1ccnc(C(C)(C)C(F)(F)F)c1 | 11.6 µM (active) | –
16 | C=C1C(=O)O[C@@H]2C[C@@]3(C)C[C@@H](O)C[C@H](C)C3=C[C@H]12 | inactive | –
17 | CCN(Cc1cc(Nc2nc(C)cn3c(-c4cn[nH]c4)cnc23)sn1)C(C)(C)CO | 0.0103 µM (active) | –
18 | C=C1C(=O)O[C@@H]2/C=C(\CO)CC/C=C(/C=O)C[C@H](O)[C@@H]12 | inactive | –
19 | O=c1cc(N2CCN(c3cccc(C(F)(F)F)c3)CC2)[nH]c(=O)n1C1CCCCC1 | inactive | –

Row | SMILES | Potency | outcome
20 | COc1c(C)cc(NC(=O)c2nn(Cc3ccc(F)cc3)c3c2CN(C(=O)c2ccc[nH]2)C[C@]3(C)C(N)=O)cc1C | – | inactive [at 9.29 µM]
21 | C/C(=N\N=C(N)N)c1cc(NC(=O)CCCCCCCCC(=O)Nc2cc(/C(C)=N/N=C(N)N)cc(/C(C)=N/N=C(N)N)c2)cc(/C(C)=N/N=C(N)N)c1 | 14.6 µM (active) | –
22 | CCOC(=O)CCNc1cc(N2CCc3ccccc3CC2)nc(-c2cccnc2)n1 | inactive | –
23 | COC1C(OC(=O)/C=C/C=C/C=C/C=C/C(=O)O)CCC2(CO2)C1C1(C)OC1CC=C(C)C (stereo unspecified) | inactive | –
24 | CC(=O)Nc1nc(C)c(-c2nc(N3CCCC(O)C3)no2)s1 (stereo unspecified) | 13 µM (active) | –
25 | CC(C)(F)CC(NC(c1ccc(-c2ccc(S(C)(=O)=O)cc2)cc1)C(F)(F)F)C(=O)NC1(C#N)CC1 (stereo unspecified) | inactive | –
26 | COc1cc2ncnc(Oc3ccc(CC(=O)Nc4cnn(C(C)C)c4)cc3)c2cc1OC | inactive | –
27 | C#Cc1cccc(Nc2nc3cc(C(=O)O)ccc3c3cncnc23)c1 | 5.8 µM (active) | –
28 | CN1CCc2cc3c(cc2C(=O)Cc2cc4c(cc2C1)OCO4)OCO3 | inactive | –
29 | COc1ccc(-c2c(C)nn3c(NCCN4CCOCC4)cc(C)nc23)cc1OC | inactive | –
30 | Cn1sc(=O)n(Cc2ccccc2)c1=O | 7.31 µM (active) | –
31 | CCN(Cc1ccccc1)C(=O)Cn1c(=O)n(C)c2cnc(-c3ccccc3)nc21 | inactive | –
32 | COc1cc(F)c(C(C)C)cc1-c1ccc(C(F)(F)F)cc1CN1C(=O)OC(c2cc(C(F)(F)F)cc(C(F)(F)F)c2)C1C (stereo unspecified) | inactive | –
33 | O=C(/C=C/c1ccccc1O)O[C@@H]1O[C@H](CO)[C@@H](O)[C@H](O)[C@H]1O | inactive | –
34 | Cn1cc(C2=C(c3coc4ccccc34)C(=O)NC2=O)c2cc(Br)ccc21 | inactive | –
35 | CC(C)S(=O)(=O)c1ccc2nccc(Nc3ccc4scnc4c3)c2c1 | inactive | –
36 | Cc1cc2c(F)c(Oc3ncnn4cc(OCC(C)OC(=O)C(C)N)c(C)c34)ccc2[nH]1 (stereo unspecified) | 16.4 µM (active) | –
37 | NC(=O)c1nc(Nc2ccccc2)sc1NC(=O)C1CCCCC1 | inactive | –
38 | CC1(C)CCCC2(C)C1C(OC(=O)/C=C/C=C/C=O)C=C1COC(=O)C12O (stereo unspecified) | inactive | –

test: P-glycoprotein substrates identified in KB-8-5-11 adenocarcinoma cell line, qHTS therapeutic library screen (AID 1346987); details: KB-8-5-11 (P-gp overexpressing) viability, CellTiter-Glo, 72 h; series mostly up to 44.5 µM; also: nearly all actives have a fitted effect of over 65% in size
How it was run: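 Steps: plate 500 KB-8-5-11 cells/well in DMEM + 10% FCS (colchicine removed); pin compounds in dose-response; incubate 72 h, 37 degree C, 5% CO2; add CellTiter-Glo, 5 min; read luminescence.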

Row | SMILES | Potency
39 | O=C(Nc1ccccc1C(=O)Nc1ccc(CCO)cc1)c1ccc([N+](=O)[O-])cc1 | inactive
40 | C=CCCN1CCC2(CC1)CN(C(=O)c1c(F)cccc1F)c1ccc(Cl)cc12 | inactive
41 | CC(=O)Nc1nc(C)c(-c2nc(N3CCCC(O)C3)no2)s1 (stereo unspecified) | 18.4 µM (active)
